Reference: PubChem BioAssay AID485317 (Broad Institute, 2010)
Screen size: about 290,000 compounds; about 11,000 (3.8%) were called active. The sample holds actives, similar compounds and a random draw of the others, so the mix is not that of the screen.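 Rule for the calls: active = mean replicate inhibition above about 79%, with every replicate also reaching it (limit read from the data); inconclusive = only one of the two criteria met; inactive = mean below limit and not every replicate reaching it.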

Each molecule was assayed against FAD-linked sulfhydryl oxidase ALR (Homo sapiens) (UniProt P55789) (assay: ALR-catalysed DTT oxidation blockers – biochemical, H2O2 detection, HRP-luminol luminescence, single point, primary screen (AID 485317)). Settings: purified ALR, hits give high values, concentration not given here.
FAD-linked sulfhydryl oxidase ALR (Homo sapiens), sequence (P55789 whole entry, looked up): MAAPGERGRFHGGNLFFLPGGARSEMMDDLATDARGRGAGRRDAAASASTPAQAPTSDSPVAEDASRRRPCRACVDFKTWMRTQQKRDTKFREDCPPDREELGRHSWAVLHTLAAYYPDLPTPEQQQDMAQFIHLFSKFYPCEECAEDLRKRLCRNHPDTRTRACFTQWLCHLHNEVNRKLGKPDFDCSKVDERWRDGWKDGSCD
In the case of COc1cc(OC)c(C(=O)Nc2ccccc2-c2ccccc2)cc1OC, the inhibition is reported as -1.64% (inactive). In the case of COc1ccc(Cl)cc1C(=O)Nc1ccc(N(C)C(C)=O)cc1, the inhibition is reported as -1.72% (inactive). With COc1cc(OC)c(C(=O)Nc2ccc(N(C)C)cc2)cc1OC the inhibition was 99.6% (active). With Cc1ccccc1SCC(=O)OCC(=O)N1CC(=O)Nc2ccccc21 the inhibition was -7.18% (inactive). With COC(=O)CSc1ncnc2c1cnn2-c1ccc(C)cc1C the inhibition was 96.9% (active). In the case of COc1ccc(-n2ncc3c(SCC(=O)NNC(C)=O)ncnc32)cc1, the inhibition is reported as -1.15% (inactive). In the case of Cc1ccc(-n2ncc3c(=O)[nH]cnc32)c(C)c1, the inhibition is reported as -6.83% (inactive). For COc1ccc(S(=O)(=O)N2CCN(CC(=O)N3CCOCC3)CC2)cc1OC, the inhibition was -0.297% (inactive). In the case of Cc1ccc2c(c1)C1CN(C)CCC1N2S(=O)(=O)c1cccc(F)c1 (stereo not drawn), the inhibition is reported as 22.1% (inactive). For COc1ccc(CNC(=O)CSc2n[nH]c(N)n2)cc1OC, the inhibition was 4.3% (inactive). CC(=O)Nc1ccc(S(=O)(=O)Nc2nc(-c3ccc(C(C)(C)C)cc3)cs2)cc1 was tested, and the inhibition was 14.9% (inactive). For COc1ccc(C(=O)NC(Cc2ccc(OC(=O)c3ccc(OC)cc3)cc2)C(=O)O)cc1 (stereo not drawn), the inhibition was 15.2% (inactive). For Cn1c(SCC(=O)N2CCOCC2)nnc1-c1ccc(NC(=O)c2ccccc2F)cc1, the inhibition was -5.97% (inactive). For Cc1ccc(S(=O)(=O)NCC(=O)N2CCN(c3ccccn3)CC2)cc1, the inhibition was 3.32% (inactive). Cc1ccc(C(=O)NC2CCCC(C)C2C)cc1S(=O)(=O)N1CCCCC1 (stereo not drawn) was tested, and the inhibition was -6.06% (inactive). In the case of CC(=O)Nn1cc2c(=O)n(C)c(=O)n(C)c2c1, the inhibition is reported as -9.4% (inactive). For CC1CN(C(=O)c2ccc([N+](=O)[O-])s2)CC(C)O1 (stereo not drawn), the inhibition was -91.3% (inactive). With O=[N+]([O-])c1ccc(S(=O)(=O)Nc2cccc(-c3ccc(N4CCCC4)nn3)c2)cc1 the inhibition was 0.216% (inactive). CCn1c(SCc2ccccc2)nc2c(c1=O)SCC2 was tested, and the inhibition was 90.4% (active). For O=C(COC(=O)c1ccc(F)cc1)Nc1ccc2c(c1)OCO2, the inhibition was -9.08% (inactive). For Cc1ccc(OCC(=O)NC(C)c2ccccc2)cc1C (stereo not drawn), the inhibition was -10.2% (inactive). CCOC(=O)[C@H]1[C@H]2COc3cc(OC)ccc3[C@@H]2N2C(=O)CN(Cc3ccc(Cl)cc3)C(=O)[C@@]12C was tested, and the inhibition was -2.14% (inactive). For Cc1cc2nnc(SCC(=O)N3CCN(c4ccccc4)CC3)n2c(N)n1, the inhibition was 98% (active). In the case of O=C(COC(=O)c1c2c(nc3ccccc13)/C(=C\c1cccs1)CCC2)Nc1ccccc1Cl, the inhibition is reported as -2.03% (inactive). C[C@H]1CN([C@@H](C)CO)C(=O)Cc2cc(NC(=O)Cc3ccccc3)ccc2O[C@H]1CN(C)S(=O)(=O)c1cccs1 was tested, and the inhibition was 2.5% (inactive). With CC1(C)CC(=O)C=C(Nc2ccccc2)C1 the inhibition was 3.81% (inactive). With Cc1ccc(/C=N/NC(=O)CSc2nc3ccccc3o2)cc1 the inhibition was -3.09% (inactive). In the case of C=C1c2cc(CC)ccc2NC(=O)N1c1ccc(C)cc1, the inhibition is reported as 96.2% (active). With O=C(c1n[nH]c2c1CCC2)N1CCCC(Nc2cccc(F)c2)C1 (stereo not drawn) the inhibition was 99.1% (active). With CCCNC(=O)c1ccc(N2CCC3(CC2)CC(c2cccc(Br)c2)=NO3)c(NC(=O)c2ccco2)c1 the inhibition was 6.36% (inactive). With Cc1onc(-c2c(F)cccc2Cl)c1C(=O)OCC(=O)N1C(C)CCCC1C (stereo not drawn) the inhibition was -4.37% (inactive). With COc1cccc(/C=C/C(=O)OCC(=O)N2CCN(c3ccccc3)CC2)c1 the inhibition was 27.8% (inactive). For CN1CCN(C(=O)/C(=C\c2cccs2)NC(=O)c2cccs2)CC1, the inhibition was 9.55% (inactive). In the case of COc1ccccc1/C=N/Nc1nc(C)c(C(C)=O)s1, the inhibition is reported as 3.01% (inactive). For COc1ccc2[nH]c3ccc(OC)cc3c2c1, the inhibition was 97.3% (active). For O=C(CSc1nc2ccccc2c(=O)n1Cc1ccc(F)cc1)NCC1CCCO1 (stereo not drawn), the inhibition was -7.08% (inactive). Cc1ccc(Cc2cnc(N)s2)o1 was tested, and the inhibition was 99.1% (active). Cc1cc(=O)[nH]c(N/N=C/c2ccc3c(c2)OCCO3)n1 was tested, and the inhibition was 17.8% (inactive). COc1ccc(NC(=O)CSc2nnc(C3CC3)n2C)cc1S(=O)(=O)N1CCCCC1 was tested, and the inhibition was -0.755% (inactive). In the case of Fc1ccc(-c2ccc(-c3nn4c(-c5ccco5)nnc4s3)o2)cc1, the inhibition is reported as 98.5% (active). In the case of O=c1cnnc(Nc2ccccc2)[nH]1, the inhibition is reported as 1.2% (inactive). In the case of N#C/C(=C\c1ccc(-c2cccc([N+](=O)[O-])c2)o1)C(=O)NCCN1CCOCC1, the inhibition is reported as -9.22% (inactive). In the case of COc1cccc2[nH]c(C(=O)NCCc3ccccc3)cc12, the inhibition is reported as -7.11% (inactive). In the case of COc1ccc(C2CC(c3cccs3)=NN2c2ccc(F)cc2)cc1OC (stereo not drawn), the inhibition is reported as -1.9% (inactive). For O=C(Nc1cccc(S(=O)(=O)NC2=NCCC2)c1)c1ccc(F)cc1F, the inhibition was -7.53% (inactive). For CC(C)(C)OC(=O)C[C@@H]1C/C=C\C[C@@H](CC(=O)NCCO)C(=O)N[C@H](Cc2c[nH]c3ccccc23)COC1=O, the inhibition was -9.99% (inactive). In the case of Nc1c(NCCc2ccccc2)c2ccccc2oc1=O, the inhibition is reported as 98.8% (active). With CCOc1ccc(NC(=O)CN(C)C(=O)Cc2sc(C)nc2-c2ccc(F)cc2)cc1OCC the inhibition was -2.09% (inactive). In the case of CCOC(=O)Cc1csc(NC(=O)COc2ccc3c(C)cc(=O)oc3c2)n1, the inhibition is reported as -3.23% (inactive). In the case of O=C(COc1ccc(Br)cc1F)NCC1(N2CCCCC2)CCCCC1, the inhibition is reported as 2.53% (inactive). With N#Cc1cc([N+](=O)[O-])ccc1NC(=O)COC(=O)c1cnccn1 the inhibition was -7.67% (inactive). COc1cccc(NC(=O)C(=O)c2cn(CC(=O)N3CCOCC3)c3ccccc23)c1 was tested, and the inhibition was 4.42% (inactive). CCOc1ncccc1C(=O)OCC(=O)Nc1cccc(S(=O)(=O)N2CCCCCC2)c1 was tested, and the inhibition was 0.144% (inactive). CN(C(=O)CSc1nc(C2CC2)nc2ccccc12)c1nc(-c2ccccc2)cs1 was tested, and the inhibition was 98.6% (active). In the case of Cc1cccc(NC(=O)COC(=O)CCc2ccccc2)c1C, the inhibition is reported as -8.62% (inactive). NC(=O)Nc1ccc(C(=O)OCC(=O)NC2CCCc3ccccc32)cc1 (stereo not drawn) was tested, and the inhibition was -2.38% (inactive). With CCOC(=O)C1CCCN(C(=O)CSc2nnc3nc(C)cc(C)n23)C1 (stereo not drawn) the inhibition was -0.482% (inactive). For CC(NS(=O)(=O)c1ccc(OCC(=O)N2CCCC2)cc1)c1ccccc1 (stereo not drawn), the inhibition was -2.54% (inactive). For Cc1cc(=O)[nH]c(SCC(=O)Nc2ccc(Br)cc2)n1, the inhibition was -7.33% (inactive). CC1(c2ccccc2)NC(=O)N(CC(=O)N2CC(=O)Nc3ccccc32)C1=O (stereo not drawn) was tested, and the inhibition was -7.27% (inactive). In the case of Cc1ccc(C)c(OCCC(=O)Nc2cccc(S(=O)(=O)N3CCCC3)c2)c1, the inhibition is reported as -0.0535% (inactive). CCN(C(=O)CSc1ncnc2sccc12)c1c(N)n(Cc2ccccc2)c(=O)[nH]c1=O was tested, and the inhibition was -0.954% (inactive). CCn1c(CNS(=O)(=O)c2ccc(Cl)cc2)n[nH]c1=S was tested, and the inhibition was 21.4% (inactive). COC(=O)c1c(-c2ccsc2)oc2ccc(-c3cc(OC)c(OC)c(OC)c3)cc12 was tested, and the inhibition was -1.82% (inactive). For COc1ccc(C(=O)NCc2ccc(C)cc2)cc1S(=O)(=O)N1CCCC1, the inhibition was -2.12% (inactive). With COc1cc(OC)c(N2CC(C(=O)Nc3cc(Cl)ccc3N3CCOCC3)CC2=O)cc1Cl (stereo not drawn) the inhibition was -7.16% (inactive). COC(=O)c1cccc(NC(=O)CSc2nc(C)cc(=O)[nH]2)c1 was tested, and the inhibition was 98.5% (active). For CCc1ccc(NC(=O)CSc2nc3ccccc3c(=O)n2CCN2CCOCC2)cc1, the inhibition was 98.6% (active). Cc1ccc(Nc2ccccc2N)cc1 was tested, and the inhibition was 85.9% (active). In the case of CCCCN1C(=O)C(=O)N(CC(=O)Nc2cccc(C(C)=O)c2)C1=O, the inhibition is reported as 1.6% (inactive). For COc1cc(N/C=C2\CC(=O)NC(C)=C2C#N)cc(OC)c1OC, the inhibition was 97.1% (active). In the case of C[C@H](NS(=O)(=O)c1ccc(Cl)cc1)C(=O)OCC(=O)N1CCOCC1, the inhibition is reported as -3.05% (inactive). For COc1ccccc1C(=O)NCCC(=O)NN1C(=O)NC2(CCCCC2)C1=O, the inhibition was -0.581% (inactive). With CN(Cc1cccs1)C(=O)CN1C(=O)c2ccccc2S1(=O)=O the inhibition was 1.6% (inactive). Cc1ccc(CC(=O)Nc2ccc(S(=O)(=O)N3CCOCC3)cc2)cc1C was tested, and the inhibition was -2.53% (inactive). CCOc1ccc(Br)cc1S(=O)(=O)Nc1ccc(S(=O)(=O)Nc2cc(C)on2)cc1 was tested, and the inhibition was 13.7% (inactive). CC(C)(C)NC(=O)NCc1ccco1 was tested, and the inhibition was 6.08% (inactive). For CCN(CCCNC(=O)CCn1c(=O)[nH]c2ccsc2c1=O)c1ccccc1, the inhibition was 99.3% (active). In the case of CC(C)(C)Oc1ccccc1Nc1nc(NCCO)nc(N2CCCC2)n1, the inhibition is reported as 6.57% (inactive). With CC(=O)NCc1ccc(-c2csc(NC(=O)CCCc3nc4ccccc4c(=O)[nH]3)n2)cc1 the inhibition was -5.1% (inactive). In the case of CC1(C)C2CC[C@]3(C)C(CC=C4[C@@H]5C[C@@](C)(CO)CC[C@]5(C(=O)O)CC[C@]43C)[C@@]2(C)CC[C@@H]1O (stereo partly drawn), the inhibition is reported as -8.21% (inactive). With Cc1ccc(S(=O)(=O)Nc2nc(CN3CCOCC3)nc3sc(C)c(C)c23)cc1 the inhibition was -1.38% (inactive). In the case of CC(=O)C1=C(O)C(=O)N(c2cccnc2)C1c1ccc([N+](=O)[O-])cc1 (stereo not drawn), the inhibition is reported as 36.6% (inactive). O=C(N/N=C\c1ccc(Br)cc1)c1ccc(Cn2cccn2)o1 was tested, and the inhibition was 0.182% (inactive). CCCCn1c(N)c(N(CCOC)C(=O)CSCC(=O)Nc2cccc(C)c2)c(=O)[nH]c1=O was tested, and the inhibition was 6.91% (inactive). For O=C(CNC(=O)c1cccnc1)N/N=C/c1cc(Br)c(O)c(Br)c1, the inhibition was 43.1% (inactive). In the case of COC(=O)c1ccc(CSc2ccc(S(=O)(=O)N3CCCCC3)cn2)cc1, the inhibition is reported as 98.5% (active). For CC(OC(=O)c1ccc([N+](=O)[O-])cc1)C(=O)NCC1CCCCC1 (stereo not drawn), the inhibition was -1.04% (inactive). Cc1ccc(S(=O)(=O)N2CCCCC2)cc1C(=O)N(C)CC(=O)Nc1cccc(F)c1 was tested, and the inhibition was -10.8% (inactive). In the case of Cc1cc(O)ccc1-c1cnc2ccccc2n1, the inhibition is reported as 58% (inactive). In the case of Cc1ccc(C2C3=C(Nc4[nH]n(-c5ccccc5)c(=O)c42)c2ccccc2C3=O)cc1 (stereo not drawn), the inhibition is reported as 87.2% (active). In the case of Cc1ccc(NC(=O)C(C)OC(=O)Cc2c[nH]c3ccccc23)cc1S(=O)(=O)N1CCOCC1 (stereo not drawn), the inhibition is reported as -3.03% (inactive). With C=CCOc1cccc(C2C(C(=O)c3ccc(C)o3)=C(O)C(=O)N2c2nnc(C)s2)c1 (stereo not drawn) the inhibition was 92.9% (active).
